# Assay outcomes: PubChem BioAssay, National Center for Advancing Translational Sciences (NCATS)
# BAZ2B inh – qHTS Assay for Inhibitors of BAZ2B. AlphaScreen BAZ2B-H3K14Ac peptide displacement. Potency, µM (doses to about 114 µM), usual class: inhibitors. 360,000 tested, 4.4% active; further: nearly all actives have a fitted effect of over 60% in size
#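 Inhibition is scored as reduced AlphaScreen emission. The BAZ2B/b-H3(5-23)K14Ac complex (50 nM each) in PBS pH 7.4, 0.01% Tween-20 meets compound (up to 110 uM) for 30 min at RT before bead addition.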
# HP1b chromo inh – HTS for Inhibitors of HP1-beta Chromodomain Interactions with Methylated Histone Tails. Chromobox protein homolog 1 (Homo sapiens), P83916. AlphaScreen HP1-beta / biotin-H3K9me3 peptide binding. Potency, µM (highest dose often 114 µM), usual class: inhibitors. 390,000 tested, 0.56% active; further: nearly all actives have a fitted effect of over 70% in size
#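 AlphaScreen: HP1-beta (50 nM) preformed 30 min with biotin-H3(1-18)K9me3 peptide (50 nM) in PBS pH 7.4, 0.01% Tween-20. Compound added for 30 min at RT, then streptavidin donor/nickel chelate acceptor beads (10 ug/mL) for 30 min.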
# L3MBTL1 inh – qHTS Assay for the Inhibitors of L3MBTL1; Potency, µM (doses to about 57.1 µM), usual class: inhibitors; 230,000 tested, 0.66% active; AID 485360, 2010; AlphaScreen L3MBTL1–H3K9me1 peptide binding; further: nearly all actives have a fitted effect of over 60% in size
#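 Displacement of a biotinylated histone H3(1-15) peptide monomethylated at Lys9 (75 nM) from L3MBTL1 (50 nM) was measured by AlphaScreen after a 30 min room-temperature compound incubation; cefsulodin titration served as intraplate control.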
# JMJD2A Tudor inh – qHTS Assay for Inhibitors of JMJD2A-Tudor Domain | Lysine-specific demethylase 4A (Homo sapiens), O75164 | AlphaScreen JMJD2A-Tudor / H3K4me3 peptide binding | Potency, µM (highest dose often 114 µM), hits mostly inhibitors | 390,000 tested, 4.4% active | AID 504339, 2011; further: nearly all actives have a fitted effect of over 50% in size
# PLK1 PBD block – qHTS for Inhibitors of PLK1-PDB (polo-like kinase 1 - polo-box domain): Primary Screen; 360,000 tested, 2.8% active; Plk1 PBD binding of FITC phosphopeptide, fluorescence polarization; Potency, µM, usual class: inhibitors; Serine/threonine-protein kinase PLK1 (Homo sapiens), P53350; further: series mostly up to about 57 µM; nearly all actives have a fitted effect of over 65% in size
# VDR inh – Inhibitors of the vitamin D receptor (VDR): qHTS; Vitamin D3 receptor (Homo sapiens), P11473; VDR-SRC2-3 peptide fluorescence polarization, 2 h; Potency, µM, actives largely listed as inhibitors; 400,000 tested, 0.93% active; AID 504847, 2011
#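 After 23 nl compound addition and a short centrifugation, plates sat for 2 hours at ambient temperature; polarization of fluorescence then indicated loss of VDR binding to peptide SRC2-3.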
# Numbers stand for hits; n = inactive; u = inconclusive; x = no result shown; [ ] = remark or other dose. Rows were chosen to be rich in hits. Some 6.9% of all compounds tested hit in one or more screens of this group. The call rests on the fitted dose curve; in most records, active means well fitted curve in the direction sought with a large enough effect; inconclusive means small, poorly fitted or top-dose-only effect, or another doubt; inactive means no such curve, though single readings can be large; an effect the other way counts as inactive or inconclusive.
SMILES,BAZ2B inh,HP1b chromo inh,L3MBTL1 inh,JMJD2A Tudor inh,PLK1 PBD block,VDR inh
CCN(CC(F)(F)C(F)F)S(=O)(=O)c1ccc(NC(=O)OC)cc1,n,u,n,20µM,3.8µM,u
Cc1ccc(S(=O)(=O)c2c(C)nn(-c3ccccc3)c2OC(=O)c2ccc(Br)o2)cc1,n,n,n,u,n,n
O=C(NNC(=O)c1ccc(F)c(S(=O)(=O)N2CCOCC2)c1)c1ccc(Br)cc1,n,n,n,n,n,n
Cc1cc(N=NC(=O)c2ccccc2O)c2ccccc2c1O,n,n,x,u,27µM,n
CC(C)(CN1CCOCC1)NS(=O)(=O)c1ccccc1,n,n,n,n,n,n
Cc1ccc(NC(=O)c2ccc(C(=O)c3ccccc3)cc2)nc1,n,n,n,n,n,n
Cc1ccc(CN(C)C(=O)CCc2nc3sc4c(c3c(=O)[nH]2)CCCC4)o1,n,n,x,70.8µM,n,u
O=Cc1cc(OCc2ccccc2)ccc1[B-](F)(F)F,x,n,x,n,n,20µM
Oc1cccc(/C=N/Nc2cc(N3CCOCC3)nc(N3CCOCC3)n2)c1,u,n,n,u,n,n
COC(=O)CCC(=O)OC1(C)C(=O)C2=CN(C3CCCC3)C(c3ccc(OC)cc3)=CC2=C(Br)C1=O (centres undefined),45µM,u,x,56µM,u,u
COc1ccccc1Nc1nc(-c2c(C)[nH]c3ccccc23)cs1,40µM,u,n,50µM,n,n
COc1cc(-n2c(=O)c3ccccc3n(Cc3cccc(Cl)c3)c2=O)cc(OC)c1OC,n,n,x,n,x,n
COc1ccc(-n2c(SCC(=O)Nc3nnc(C)s3)nc3c([nH]c4ccccc43)c2=O)cc1,n,n,x,n,x,n
Nc1nn(-c2ccccc2)c(N)c1N=Nc1ccc2c(c1)OCO2,31.6µM,17.8µM,n,50.1µM,n,n
CCOC(=O)CC(S(=O)(=O)c1ccccc1)S(=O)(=O)c1ccccc1,x,x,x,x,26.7µM,x
Cc1ccc(S(=O)(=O)N2CCC[C@H]2C(=O)OCC(=O)c2ccc3c(c2)NC(=O)CO3)cc1,n,n,x,n[11.4 µM],27µM,u
COc1cccc(CN(C)CCCn2ccc(NC(=O)OCc3ccccc3)nc2=O)c1,x,n,x,n,n,n
Cc1ccccc1Cc1n[nH]c(=S)n1N,n,u,n,2.8µM,n,n
COC(=O)c1cc2c(-c3ccccc3)cc3ccccn3c-2c1C(=O)OC,13µM,u,x,45µM,n,n
CC(=O)c1cccc(NC(=O)N2CCC(CN3CCCCC3)CC2)c1,n,n,x,n,x,n
COc1ccccc1NC(=S)NC(=O)/C=C/c1ccco1,50µM,n,n,n,u,u
CCn1c(=O)c(C(=O)CN2CCCc3ccccc32)c(N)n(Cc2ccccc2)c1=O,u,u,n,35.5µM,n,n
COc1ccc(NS(=O)(=O)c2cc3[nH]c(=O)c(=O)[nH]c3cc2C)cc1OC,79µM,n,x,n,x,n
Cc1cc(C)c(Cn2c(=O)n(CCCC(=O)NCc3ccc4c(c3)OCO4)c(=O)c3sccc32)c(C)c1,n,n,x,n,x,n
CCOc1ccc(C2C(C(=O)c3ccco3)=C(O)C(=O)N2CCCn2ccnc2)cc1OCC (centres undefined),u,n,x,n,n,n
SMILES,BAZ2B inh,HP1b chromo inh,L3MBTL1 inh,JMJD2A Tudor inh,PLK1 PBD block,VDR inh
NC(=O)CCC(NS(=O)(=O)c1ccc(Cl)cc1)C(=O)NCC1CCCCC1 (centres undefined),n,n,x,n,11µM,u
Cc1ccccc1-c1cncnc1NCc1cccnc1,x,x,x,x,x,50.1µM
COc1cccc(NC(=O)CSc2nn3c(=O)c(C)nnc3s2)c1,n,n,x,u,n,n
COC(=O)C(CC(=O)c1ccc(Br)cc1)n1ccnc1 (centres undefined),50µM,x,n,x,x,x
O=C1NC(=S)/C(=C\c2ccc(-c3ccccc3Cl)o2)S1,17.8µM,u,u,44.7µM,13.4µM,n
Cc1ccc(C2CC(=O)N(Cc3ccccc3F)c3c2c(C)nn3-c2nc(C)cc(C)n2)cc1 (centres undefined),n,n,x,n,x,n
Cc1ccccc1Oc1ncnc(N)c1[N+](=O)[O-],n,n,x,n,n,n
COc1ccc(/C=N/NC(=O)c2[nH]c3ccc(Cl)cc3c2-c2ccccc2)c(C(=O)O)c1OC,n,n,x,u,n,u
COc1cc(/C=N/N(C)c2ccccc2)ccc1O,45µM,u,x,56µM,n,n
c1ccc2c(c1)COC(CNC1CCCCC1)OC2,n,n,n,n,n,n
COc1ccccc1NS(=O)(=O)c1cc(N)ccc1N1CCCC1,x,14µM,n,u,6.7µM,89µM
Cn1c(=S)[nH]c(=O)c2ncc(=O)[nH]c21,n,n,n,28µM,n,n
CN(C)c1ccc(C=C(C#N)C(=O)c2ccccc2)cc1Br,x,x,x,x,0.84µM,x
COc1cc(/C=C2\SC(=S)N(NS(=O)(=O)c3ccccc3)C2=O)ccc1O,u,u,n,u,n,n
CN1CCC(N(C)C(=O)COc2ccccc2-c2ccccc2)CC1,n,n,n,n,n,n
O=C(Nc1ccc(C(=O)OCc2cc(=O)n3c4c(sc3n2)CCCC4)cc1)c1ccc(Cl)cc1,n,n,x,n,x,n
Cc1ccc2nc3c(c(N)c2c1)CCN3c1ccccc1,56µM,u,n,0.79µM,n,n
Cc1sc2nc(CSCC(=O)Nc3ccc(N4CCOCC4)cc3)[nH]c(=O)c2c1C,u,n,u,n[11.4 µM],30µM,u
CC(=O)Nc1ccccc1O,u,n,n,n,n,n
CC1(C)CC(=O)c2cnc(NC(=O)Cc3ccc(Cl)cc3)nc2C1,n,n,n,n[11.4 µM],18.9µM,n
CC(Oc1ccc(Cl)cc1Cl)c1ccn[nH]1 (centres undefined),n,n,n,n,n,n
N#Cc1ccccc1S(=O)(=O)N1CCN(C(=O)[C@@H]2CCCN2C(=O)c2cccs2)CC1,n,n,n,n,n,n
CCOC(=O)c1cc2c(=Cc3ccc(N(C)C)cc3)c3ccccc3n2[n+]1C,x,50µM,x,25µM,13µM,u
CCCc1cc(=O)[nH]c(SCC(=O)Nc2ccc(N3CCCCC3)cc2)n1,x,n,n,n,n,n
Cc1ccc(Sc2ccc(CN3CCCCC3)cc2[N+](=O)[O-])cc1,u,u,u,35.5µM,n,n
CCCCCCCCCCCCCCCCCCOC[C@H](COP(=O)([O-])OCC[N+](C)(C)C)OC(C)=O,x,x,x,x,x,n
